The list is not random: actives were taken first. Their share in the collection is about 28%.
CYP2C9 activ: human CYP2C9 activators, primary screen, biochemical, luminescence; recombinant CYP2C9, luciferin-H conversion; stronger effect = higher value; factor 1 = untreated enzyme, 0 = blocked; activation factor at 5 µM; AID 1024, 2008; 1.4% of 96,000 active;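 active = activation factor of 2 or more for CYP2C9 at a 5 µM dose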;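 note: 0 = sulfaphenazole-blocked wells and 1 = vehicle-only wells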
Target sequence (P11712 whole entry, looked up): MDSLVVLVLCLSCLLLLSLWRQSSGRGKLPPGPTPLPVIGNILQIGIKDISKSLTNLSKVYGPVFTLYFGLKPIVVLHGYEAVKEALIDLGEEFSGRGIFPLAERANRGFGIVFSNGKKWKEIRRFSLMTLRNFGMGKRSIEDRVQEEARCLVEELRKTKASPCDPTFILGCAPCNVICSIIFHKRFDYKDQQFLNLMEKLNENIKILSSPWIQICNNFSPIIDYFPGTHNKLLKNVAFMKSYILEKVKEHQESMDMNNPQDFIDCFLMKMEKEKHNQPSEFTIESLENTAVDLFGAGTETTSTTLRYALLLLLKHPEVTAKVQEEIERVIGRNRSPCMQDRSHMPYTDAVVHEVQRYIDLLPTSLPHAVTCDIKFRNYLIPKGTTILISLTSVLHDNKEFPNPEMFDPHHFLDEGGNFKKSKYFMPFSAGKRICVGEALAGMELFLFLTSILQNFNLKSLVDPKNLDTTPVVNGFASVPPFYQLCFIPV
CYP2C19 act: human CYP2C19 activators, primary screen, biochemical, luminescence; AID 1025, 2008; activation factor at 5 µM; recombinant CYP2C19, luciferin-H EGE luminescence; stronger effect = higher value; 0 = fully inhibited enzyme, 1 = untreated enzyme; Cytochrome P450 2C19 (Homo sapiens), P33261; 96,000 tested, under 10 active;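 active = activation factor of at least 2 at 5 µM in the primary screen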;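 note: 0 = wells with 2.5 mM tranylcypromine and 1 = vehicle-only wells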
Mac1 fbg inh: inhibitors of CD11b/CD18 adhesion to fibrinogen, primary screen, K562 cells, luminescence; AID 1497, 2009; ATPlite luminescence; Mn2+ added to activate the integrin; inhibition, % at 10 µM; 0.54% of 93,000 active; Integrin beta-2 (Homo sapiens) + Integrin alpha-M (Homo sapiens), P05107+P11215;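 active = primary inhibition of 50% or more at 10 µM, then 40% or more on retest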
CYP2C9 inh: blockers of cytochrome P450 2C9 activity – biochemical, luminescence, ADME assay, primary screen; P11712; CYP2C9 Supersomes, luciferin-H conversion; inhibition, % at 5 µM; 20% of 96,000 active;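 active = blocking of liver enzyme CYP2C9 beyond about 50% at 5 µM, limit read from the data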
CYP2C19 inhib: blockers of cytochrome P450 2C19 activity – biochemical, luminescence, ADME assay, primary screen; P33261; CYP2C19 Supersomes, luciferin-H EGE luminescence, 30 min; inhibition, % at 5 µM; AID 778, 2007; 21% of 96,000 active;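 active = CYP2C19 inhibition above a set limit at 5 µM in the primary screen, cut at about 50% in these data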;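 note: plate controls were negative control wells for no effect and 2.5 mM tranylcypromine positive control for full effect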
CD11b adhes enh: enhancers of CD11b/CD18 adhesion to fibrinogen, primary screen, K562 cells, luminescence; activation, % at 10 µM; AID 1499, 2009; ATPlite luminescence; Integrin beta-2 (Homo sapiens) + Integrin alpha-M (Homo sapiens), P05107+P11215; 0.07% of 93,000 active;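 active = 10 µM primary screen giving 50% or more activity, confirmed by 40% or more on retest at that dose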
Active calls of the source: *; · = no result shown.

SMILES | CYP2C9 activ | CYP2C19 act | Mac1 fbg inh | CYP2C9 inh | CYP2C19 inhib | CD11b adhes enh
COc1ccc(-c2cc(C(F)(F)F)nc(SCC(=O)N3CCOCC3)n2)cc1OC | 0.2 | 0.6 | 3.6 | 84.3* | 37.1 | -3.8
Cc1[nH]n(-c2cccc(Cl)c2)c(=O)c1-c1ccccc1 | 0.8 | 0.9 | 13.8 | 23.1 | 5.3 | -1.6
Cn1cnnc1SCNC(=O)C(F)(F)F | 0.7 | 1 | -10.4 | 25.3 | -3.4 | -2.8
Cn1nc(-c2ccc(OCC(N)=O)cc2)c2ccccc2c1=O | 0.4 | 1.1 | 8.2 | 60.9* | -11.1 | -0.8
CCOC(=O)c1c(NC(=O)COC)sc2c1CCCC2 | 0.4 | 0.8 | -44.2 | 58.2* | 16.2 | -1.6
O=C(NCc1ccc(Cl)cc1Cl)c1ccccn1 | 1.2 | 0 | 5.3 | -22.8 | 98.7* | 2.2
CCCCC1C(C#N)=C(C)NC2=C1C(=O)CC(C)(C)C2 (stereo not given) | 0.1 | 0.1 | 0.4 | 85.8* | 90.0* | -5.9
Cc1noc(C)c1CSc1nc2sc(C)c(C)c2c(=O)n1-c1ccccc1 | 0.5 | 1 | -24.1 | 50.4* | -3.2 | 3.9
Cc1nn2c(=O)cc(COC(=O)c3ccc(S(=O)(=O)N4CCCCC4)cc3)nc2s1 | 0.6 | 0.9 | -42.6 | 38.4 | 8.6 | -2.4
CS(=O)(=O)N(Cc1ccccc1)c1ccc(C(=O)N2CCN(c3cccc(Cl)c3)CC2)cc1 | 0 | 0.1 | 14.6 | 98.1* | 91.6* | 1.8
CCCCn1nc2cc(C(=O)NCCc3cccs3)ccc2c1OCC | 0.5 | 0.4 | -4.0 | 52.9* | 61.4* | -3.3
Cc1cc(C)nc(Sc2nc(Cl)nc(N(c3ccccc3)c3ccccc3)n2)n1 | 0.5 | 0.3 | -3.4 | 51.6* | 66.8* | -3.3
Cn1c(SCC(=O)NCc2ccc3c(c2)OCO3)nnc1C1COc2ccccc2O1 (stereo not given) | 0.7 | 0.7 | 4.1 | 33.9 | 27.5 | -2.2
CC(=O)c1cccc(NC(=O)CN(c2ccccc2F)S(C)(=O)=O)c1 | 0.5 | 0.5 | 0.0 | 49.0 | 54.1* | -3.8
Cc1ccc(C)c(N2CCN(C(=O)c3ccc(NS(=O)(=O)c4c(C)noc4C)cc3)CC2)c1 | 0 | 0.9 | 10.1 | 96.9* | 7.1 | 0.6
COc1cccc(Nc2nc(CN3CCOCC3)nc3sc4c(c23)CCCC4)c1 | · | · | 8.8 | · | · | 2.2
CC(=O)c1c(C)[nH]c(C(=O)OCC(=O)NCCc2ccc(F)cc2)c1C | 0.6 | 0.7 | 1.1 | 39.3 | 26.2 | -4.9
CCN(CC)S(=O)(=O)c1ccc(N(C)Cc2cccnc2)nc1 | 0.3 | 0.2 | -43.7 | 68.5* | 81.0* | 4.1
O=C(COC(=O)c1ccccc1Nc1ccccc1)NCc1ccco1 | 0.7 | 0.6 | -22.2 | 27.2 | 39.2 | 0.7
COc1ccc(N(CC(=O)O)S(=O)(=O)c2c(C)n[nH]c2C)cc1 | 1.1 | 1.1 | 6.5 | -14.3 | -11.9 | -1.8
CCC(C)N(C(=O)Cn1nnc2ccccc21)C(C(=O)Nc1ccc(F)cc1)c1cccc(OC)c1 (stereo not given) | 0.8 | 0.7 | · | 18.9 | 27.0 | ·
COc1ccccc1C(=O)N/C(N)=N/c1nc2ccccc2o1 | 1 | 0.9 | -2.2 | 1.3 | 5.6 | 15.4
O=C(c1ccco1)N(CC1CCCO1)c1nc(-c2ccccc2)cs1 (stereo not given) | 0.2 | 0.1 | 0.8 | 84.8* | 87.2* | 10.5
Cc1cc(Cl)c(S(=O)(=O)NCc2ccccc2)cc1OCC(N)=O | 1 | 1 | -27.6 | 3.5 | 4.4 | -2.7
O=C(CN1c2ccccc2Sc2ccccc21)NNC(=S)Nc1ccc(Cl)cc1Cl | 0.2 | 1 | · | 80.0* | -0.8 | ·
CS(=O)(=O)N(CC(=O)Nc1cccc(Cl)c1)c1ccccc1Cl | 0.1 | 0 | 0.4 | 90.2* | 96.9* | 7.2
COc1ccccc1-c1c(C(F)(F)F)oc2cc(OC(=O)c3ccccc3[N+](=O)[O-])ccc2c1=O | 0.4 | 0.5 | 0.3 | 62.2* | 54.8* | 6.3
O=c1[nH]c(SCc2nc3ccccc3n2Cc2ccccc2)nc2ccccc12 | 0.8 | 1 | 2.9 | 22.6 | 3.1 | -5.9
COc1ccccc1NC(=O)c1sc2ncn(Cc3ccc(C)cc3)c(=O)c2c1C | 1.4 | 0.2 | -9.1 | -41.5 | 83.5* | 53.9
Cc1cc(N)ccc1-n1c(C)ccc1C | 0.6 | 0.5 | 23.1 | 35.5 | 52.6* | 20.8

Screening data from PubChem BioAssay.
